Laboratory results as given in PubChem BioAssay (NCATS).
Where “and” joins values, the source holds several entries; their conditions need not be identical. Identical values can stand only once. Records with an inconclusive call do not appear. Where a structure was tested more than once in an assay, its records may differ in their call. Calls of active or inactive are those of the source. Unless noted, the call rests on the fitted dose curve; in most records, active means well fitted curve in the direction sought with a large enough effect; inconclusive means small, poorly fitted or top-dose-only effect, or another doubt; inactive means no such curve, though single readings can be large; an effect the other way counts as inactive or inconclusive.

How the values were obtained:
[1] = Cell Viability - NIH 3T3 (AID 541); conditions: NIH 3T3 cell viability, qHTS; activity change, negative = cytotoxicity: at 92.2 µM (top of the series);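 further: plate controls were DMSO alone for no effect and tamoxifen positive control for full effect; nearly all actives have a fitted effect of over 25% in size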
Summary of the method: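 NIH 3T3 mouse embryo fibroblasts (1000 cells/well) were plated in complete medium and treated with compound for 40 hr at 37 °C. Viability was read as intracellular ATP by CellTiter-Glo luminescence; AC50 values came from Hill-equation fits of concentration-response data.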

[2] = Cell Viability - H-4-II-E (AID 543); further: on the % scale 0 is the no-effect control and ±100 the full control effect; nearly all actives have a fitted effect of over 35% in size
Summary of the method: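 Rat hepatoma H-4-II-E cells (1500/well) were plated, incubated 5 hr at 37 °C, then exposed to compounds for 40 hr at 37 °C. Cellular ATP was read by CellTiter-Glo luminescence; AC50 came from Hill-equation fits of concentration-response data.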

[3] = Cell Viability - LYMP1-003 - Assay at 40 hr (AID 964); further: on the % scale 0 is the no-effect control and ±100 the full control effect; nearly all actives have a fitted effect of over 60% in size
Summary of the method: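 Human lymphoblastoid LYMP1-003 cells, 2500/well in complete medium, rested 5 hr at 37 C, then exposed to compounds for 40 hr at 37 C. Viability read as intracellular ATP by CellTiter-Glo luminescence; AC50 from Hill fits of concentration-response data.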

[4] = Cell Viability - LYMP2-021 (AID 974);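 further: compound exposure lasts 24 hours at 37 °C; on the % scale 0 is the no-effect control and ±100 the full control effect; nearly all actives have a fitted effect of over 55% in size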
Summary of the method: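 Human lymphoblastoid cells (2500/well) were preincubated 5 hr at 37 C, then exposed to compounds for 24 hr at 37 C in complete medium. Intracellular ATP was read by CellTiter-Glo luminescence; AC50 came from Hill-equation fits of concentration-response data.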

[5] = Cell Viability - LYMP2-025 (AID 976);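 further: plate controls were DMSO only for no effect and tetraoctylammonium bromide control for full effect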
Summary of the method: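 Human lymphoblastoid LYMP2-025 cells (2500/well) were pre-incubated 5 hr at 37 C, then treated with compounds for 24 hr at 37 C in complete medium. Viability was read as intracellular ATP by CellTiter-Glo luminescence; AC50 from Hill fits.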

[6] = Cell Viability - LYMP2-007 (AID 979);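 further: cells exposed to compound for 24 h before reading; 0% = DMSO only and the negative end = 92 µM tetraoctylammonium bromide; nearly all actives have a fitted effect of over 60% in size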
Summary of the method: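 Human lymphoblastoid cells (2500/well) were plated in complete medium, incubated 5 hr at 37 C, then exposed to compounds for 24 hr at 37 C. Intracellular ATP was read by CellTiter-Glo luminescence after 30 min at room temperature; AC50 from Hill fits.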

[7] = Cell Viability - LYMP2-014 (AID 983);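 further: plate controls were DMSO only for no effect and 92 µM tetraoctylammonium bromide for full effect; nearly all actives have a fitted effect of over 50% in size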
Summary of the method: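 Human lymphoblastoid cells (2500/well) were pre-incubated 5 hr at 37 C, then exposed to compounds in complete medium for 24 hr at 37 C. Intracellular ATP was read by CellTiter-Glo luminescence after 30 min at room temperature; AC50 from Hill fits.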

[8] = Cell Viability - LYMP2-016 (AID 984); further: on the % scale 0 is the no-effect control and ±100 the full control effect; nearly all actives have a fitted effect of over 55% in size
Summary of the method: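 Concentration-dependent ATP depletion measured in LYMP2-016 lymphoblastoid cells, 24 h, 37 C; luciferase-based luminescent detection; Hill-equation AC50.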

[9] = target: Vitamin D3 receptor (Homo sapiens) (UniProt P11473); experiment: qHTS assay for small molecule antagonists of vitamin D receptor signaling (AID 588541; calls by dose curve;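 further: receptor activated by calcitriol during compound treatment; on the % scale 0 is the no-effect control and ±100 the full control effect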)
Summary of the method: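 VDR-UAS-bla HEK293T cells (2000/well, 2% charcoal-stripped FBS) were treated with titrated compounds plus 1-alpha,25-dihydroxyvitamin D3 (50 nM or 3 nM final) for 16 h at 37 C. CCF4 beta-lactamase fluorescence was read; Hill fits gave IC50.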

[10] = target: Thyroid hormone receptor beta (Homo sapiens) (UniProt P10828); experiment: qHTS assay for small molecule antagonists of thyroid hormone receptor beta signaling (AID 588547; active means well fitted inhibition curve with a large enough effect in the signal ratio, with a control signal flat, not every such curve was filed as active; the % refers to the signal ratio;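 further: cells stimulated with 0.4 nM T3 agonist during compound exposure; on the % scale 0 is the no-effect control and ±100 the full control effect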); conditions: TR-UAS-bla HEK293, beta-lactamase ratio, antagonist mode, 18 h
Summary of the method: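 TR-UAS-bla GripTite HEK293 cells in 2% charcoal/dextran FBS medium were preincubated 4 h at 37 C, given compound (0.59 nM to 92 uM) plus 0.4 nM T3 (final) for 18 h, then CCF4 for 2 h at RT; Hill fit gave IC50.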

[11] = qHTS assay for small molecule activators of the p53 signaling pathway (AID 651743; active means well fitted activation curve with a large enough effect in the signal ratio, not every such curve was filed as active; the % refers to the signal ratio; further: potency means the concentration at half of the fitted maximal effect; on activation: % of control where 0% means no effect); conditions: HCT-116 p53RE-bla, beta-lactamase FRET ratio, 16 h; activation: stronger effect = higher value
Summary of the method: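 p53RE-bla HCT-116 cells with a stably integrated beta-lactamase reporter under p53 response elements were plated, rested 5 hours at 37 C/5% CO2, then exposed to compounds in DMSO for 16 hours at 37 C. LiveBLAzer B/G FRET substrate was read after 2 hours at room temperature.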

[12] = Cell Viability - LYMP2-004 (AID 966);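 further: plate controls were DMSO only for no effect and tetraoctylammonium bromide control for full effect; nearly all actives have a fitted effect of over 65% in size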
Summary of the method: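 Human lymphoblastoid cells (2500/well) in complete medium were treated with compounds for 24 hr at 37 C, then intracellular ATP was measured by CellTiter-Glo luminescence. AC50 values came from Hill-equation fits of concentration-response data.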

[13] = Cell Viability - LYMP2-018 (AID 985);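 further: compound exposure lasted 24 hr at 37 °C; nearly all actives have a fitted effect of over 50% in size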; further: potency means the concentration at half of the fitted maximal effect;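 on activity change, negative = cytotoxicity: plate controls were DMSO only for no effect and tetraoctylammonium bromide at 92 µM for full effect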
Summary of the method: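 Human lymphoblastoid cells (2500/well) were pre-incubated 5 hr at 37 C, then exposed to compounds for 24 hr at 37 C in complete medium. Viability was read as intracellular ATP by CellTiter-Glo luminescence; AC50 values came from Hill-equation fits.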

[14] = target: Retinoic acid receptor RXR-alpha (Homo sapiens) (UniProt P19793); experiment: qHTS assay for small molecule antagonists of retinoid X receptor alpha signaling (AID 588546; active means well fitted inhibition curve with a large enough effect in the signal ratio, with a control signal flat, not every such curve was filed as active; the % refers to the signal ratio;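 further: cells stimulated with 9-cis-retinoic acid as agonist; on the % scale 0 is the no-effect control and ±100 the full control effect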); conditions: HEK293T RXRa-UAS-bla, beta-lactamase ratio, antagonist mode
Summary of the method: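 Beta-lactamase reporter inhibition, read as CCF4 fluorescence ratio (ex 405, em 460/530 nm) after 2 h at RT. HEK293T UAS-bla cells, 2500/well, were stimulated with 9-cis-RA at 500 or 100 nM final alongside test compound for 18 h at 37 C.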

[15] = target: Mitogen-activated protein kinase 10 (Mus musculus) (UniProt Q61831); experiment: JNK3 AlphaScreen Assay (AID 530; active means well fitted curve in either direction with a large enough effect, not every such curve was filed as active;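 further: kinase came from lysate of stimulated human HepG2 cells; signal reports phosphorylation of biotinylated GST-cJun 1-79 at Ser73 with 10 µM ATP; on the % scale 0 is the no-effect control and ±100 the full control effect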)
Summary of the method: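 JNK3 came from HepG2 lysates pre-activated with IL-1beta and TNF-alpha and phosphorylated biotinylated GST-cJun (1-79) at 10 uM ATP, pH 7.6, room temperature. Compounds were titrated. AlphaScreen signal used anti-phospho-cJun (Ser73) antibody.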

[16] = target: Bile acid receptor (Homo sapiens) (UniProt Q96RI1); experiment: qHTS assay for small molecule antagonists of farnesoid X receptor signaling (AID 588526; calls by dose curve; further: potency means the concentration at half of the fitted maximal effect)
Summary of the method: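 Concentration-response titrations were fitted to the Hill equation for half-maximal inhibition and maximal response, with data normalised to 50 uM chenodeoxycholic acid and DMSO control wells. Cells: FXR-UAS-bla HEK293T, dialyzed FBS.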

[17] = MultiTox-Fluor Cytotoxicity Assay - LYMP1-001 - Live Cells (AID 947);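 further: 0% = DMSO only and full inhibition = tetraoctylammonium bromide control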
[18] = qHTS assay for small molecule antagonists of peroxisome proliferator-activated receptor delta signaling (AID 588535); conditions: HEK293T PPARd-UAS-bla, beta-lactamase FRET ratio, 18 h; 460 nm channel;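 further: cells co-treated with a PPAR-delta agonist as stimulator during compound exposure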
Summary of the method: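 GeneBLAzer PPAR-delta-UAS-bla HEK293T cells in medium with 2% charcoal/dextran FBS were preincubated 5 hrs at 37 C, then given compounds, incubated 18 hrs at 37 C, and read by CCF4 beta-lactamase fluorescence; IC50 from Hill fits.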

[19] = target: Peroxisome proliferator-activated receptor gamma (Homo sapiens) (UniProt P37231); experiment: qHTS assay for small molecule antagonists of peroxisome proliferator-activated receptor gamma signaling (AID 588537; active means well fitted inhibition curve with a large enough effect in the signal ratio, with a control signal flat, not every such curve was filed as active; the % refers to the signal ratio;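 further: reporter cells co-stimulated with 50 nM rosiglitazone agonist during compound treatment; % of control where 0% means no effect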)
Summary of the method: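 PPAR-gamma-UAS-bla HEK293 cells (3000/well, 1% charcoal/dextran-stripped FBS) were preincubated 6-6.5 h at 37 C, given titrated compounds, then stimulated with 50 nM rosiglitazone for 16 h. Beta-lactamase activity was read with CCF4 dye; IC50 came from Hill fits.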

Chain of Vitamin D3 receptor (Homo sapiens) (P11473 whole entry, looked up): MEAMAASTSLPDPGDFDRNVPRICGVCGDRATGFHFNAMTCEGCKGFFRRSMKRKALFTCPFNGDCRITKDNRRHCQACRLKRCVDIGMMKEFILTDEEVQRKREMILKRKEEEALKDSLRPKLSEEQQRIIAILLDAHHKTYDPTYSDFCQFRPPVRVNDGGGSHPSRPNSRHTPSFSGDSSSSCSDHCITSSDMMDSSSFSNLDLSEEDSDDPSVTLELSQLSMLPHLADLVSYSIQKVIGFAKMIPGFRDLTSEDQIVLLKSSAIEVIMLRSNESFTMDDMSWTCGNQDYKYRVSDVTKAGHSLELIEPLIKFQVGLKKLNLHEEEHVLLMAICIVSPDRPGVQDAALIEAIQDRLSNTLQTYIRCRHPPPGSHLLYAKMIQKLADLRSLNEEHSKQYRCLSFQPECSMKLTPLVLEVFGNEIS
Chain of Thyroid hormone receptor beta (Homo sapiens) (P10828 whole entry, looked up): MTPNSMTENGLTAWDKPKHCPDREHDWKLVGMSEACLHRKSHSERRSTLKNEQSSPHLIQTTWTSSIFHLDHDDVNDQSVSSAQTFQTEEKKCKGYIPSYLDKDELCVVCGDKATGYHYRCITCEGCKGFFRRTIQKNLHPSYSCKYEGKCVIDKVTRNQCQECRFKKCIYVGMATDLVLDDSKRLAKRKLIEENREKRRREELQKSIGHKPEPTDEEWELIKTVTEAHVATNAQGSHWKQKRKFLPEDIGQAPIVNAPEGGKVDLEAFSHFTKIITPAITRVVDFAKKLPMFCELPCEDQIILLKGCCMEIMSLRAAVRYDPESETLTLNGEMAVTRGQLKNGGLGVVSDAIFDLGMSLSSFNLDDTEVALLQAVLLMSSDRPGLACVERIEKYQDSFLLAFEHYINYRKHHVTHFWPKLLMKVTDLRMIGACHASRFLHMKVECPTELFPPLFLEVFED
Chain of Retinoic acid receptor RXR-alpha (Homo sapiens) (P19793 whole entry, looked up): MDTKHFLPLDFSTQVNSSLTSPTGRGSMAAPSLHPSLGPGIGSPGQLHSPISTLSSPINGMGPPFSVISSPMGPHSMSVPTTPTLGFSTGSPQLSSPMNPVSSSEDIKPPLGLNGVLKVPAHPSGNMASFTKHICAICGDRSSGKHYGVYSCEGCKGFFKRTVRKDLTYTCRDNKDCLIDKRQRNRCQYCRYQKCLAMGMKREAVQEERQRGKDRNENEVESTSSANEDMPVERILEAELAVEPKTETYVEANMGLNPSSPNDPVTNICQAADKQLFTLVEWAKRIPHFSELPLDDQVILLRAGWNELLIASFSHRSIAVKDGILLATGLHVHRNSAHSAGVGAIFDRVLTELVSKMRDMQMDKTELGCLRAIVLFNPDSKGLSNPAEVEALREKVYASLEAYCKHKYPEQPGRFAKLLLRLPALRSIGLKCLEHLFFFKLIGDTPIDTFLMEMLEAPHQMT
Chain of Peroxisome proliferator-activated receptor gamma (Homo sapiens) (P37231 whole entry, looked up): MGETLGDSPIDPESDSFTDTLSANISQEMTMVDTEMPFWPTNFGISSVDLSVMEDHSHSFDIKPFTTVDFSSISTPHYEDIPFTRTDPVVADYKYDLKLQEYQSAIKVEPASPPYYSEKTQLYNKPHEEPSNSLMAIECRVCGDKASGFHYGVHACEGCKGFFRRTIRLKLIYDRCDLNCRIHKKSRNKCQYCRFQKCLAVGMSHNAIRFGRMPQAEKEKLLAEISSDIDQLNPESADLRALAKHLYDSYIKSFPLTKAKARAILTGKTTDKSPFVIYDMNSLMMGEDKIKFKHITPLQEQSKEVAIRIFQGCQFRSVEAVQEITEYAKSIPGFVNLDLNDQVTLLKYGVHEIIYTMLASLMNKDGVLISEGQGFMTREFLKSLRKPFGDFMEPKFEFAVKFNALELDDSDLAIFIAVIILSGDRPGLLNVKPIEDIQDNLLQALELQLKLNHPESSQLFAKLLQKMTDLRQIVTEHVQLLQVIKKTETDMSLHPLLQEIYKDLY
Chain of Bile acid receptor (Homo sapiens) (Q96RI1 whole entry, looked up): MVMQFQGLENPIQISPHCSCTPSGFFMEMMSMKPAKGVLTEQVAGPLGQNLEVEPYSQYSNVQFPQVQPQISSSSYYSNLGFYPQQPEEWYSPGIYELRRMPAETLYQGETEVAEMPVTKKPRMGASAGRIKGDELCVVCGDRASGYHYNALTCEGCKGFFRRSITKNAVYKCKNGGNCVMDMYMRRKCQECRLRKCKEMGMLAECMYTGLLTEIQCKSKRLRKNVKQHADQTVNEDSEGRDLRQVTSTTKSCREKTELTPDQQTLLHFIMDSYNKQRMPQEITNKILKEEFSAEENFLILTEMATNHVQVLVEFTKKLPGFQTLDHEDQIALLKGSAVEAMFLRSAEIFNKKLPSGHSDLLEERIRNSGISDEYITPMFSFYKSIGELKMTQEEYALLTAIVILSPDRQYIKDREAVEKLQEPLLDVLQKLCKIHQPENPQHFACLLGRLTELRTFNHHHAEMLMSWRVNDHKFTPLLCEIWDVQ

CCCCC(CC)COC(=O)COc1ccc(Cl)cc1Cl (configuration not stated)
inactive: activity change, negative = cytotoxicity [1] 0.559% | Potency [2] | Potency [3] | Potency [4] | Potency [5] | Potency [6] | Potency [7] | Potency [8] | Potency [9] | activity change % (negative = inhibition) [10] -2.67% and 4.45% | activation [11] -1.29% and -1.26%

Nc1cc(C(=O)O)c(O)c(S(=O)(=O)O)c1
inactive: activity change, negative = cytotoxicity [1] -24.6% | Potency [3] | Potency [12] | Potency [6] | Potency [8] | Potency [13] | Potency [9] | max response [14] 3.86% | activity change % (negative = inhibition) [10] -10.1%

Nc1cnn([C@@H]2O[C@H](CO)[C@@H](O)[C@H]2O)c(=O)n1
inactive: Potency [15] | Potency [2] | Potency [12] | Potency [5] | Potency [7] | Potency [9]
active: Potency [16] 25.1 µM | Potency [11] 0.794 µM

C=Cc1cccc(C)c1
-23.4%: max response [18]
inactive: activity change, negative = cytotoxicity [1] 4.07% | Potency [17] | Potency [3] | Potency [12] | Potency [4] | Potency [5] | Potency [6] | Potency [7] | Potency [13] | Potency [19] | max response [14] -5.75%

COc1ccc(C)cc1N
4.23%: max response [18]
inactive: Potency [15] | Potency [17] | Potency [3] | Potency [12] | Potency [4] | Potency [5] | Potency [7] | Potency [8] | Potency [13] | max response [14] 10.5% | activation [11] -5.11%

CC(/C=C/C=C(C)/C=C/C(=O)O)=C\C=C\C=C(C)\C=C\C=C(C)\C=C\C(=O)O
inactive: Potency [15] | Potency [2] | Potency [3] | Potency [4] | Potency [6] | Potency [7] | Potency [8] | Potency [16] | max response [14] 16.8% | activity change % (negative = inhibition) [10] -2.15% | activation [11] -5.5%

Brc1cc(Oc2cc(Br)c(Br)c(Br)c2Br)c(Br)c(Br)c1Br
inactive: Potency [15] | Potency [17] | Potency [3] | Potency [12] | Potency [4] | Potency [5] | Potency [6] | Potency [13] | Potency [19] | activity change % (negative = inhibition) [10] 1.8% and 9.48%
14.5% and 36.5%: max response [18]

c1ccc2ncccc2c1
41.8%: max response [18]
inactive: activity change, negative = cytotoxicity [1] -0.00606% | Potency [2] | Potency [3] | Potency [12] | Potency [4] | Potency [5] | Potency [7] | Potency [8] | Potency [13] | max response [14] 0.834% | activation [11] -4.75%

Nc1ccccc1O
inactive: Potency [15] | Potency [6] | Potency [8] | activation [11] 17.3%
17.2%: max response [18]

Oc1c(Cl)cc(Cl)c(Cl)c1Cl
active: Potency [11] 44.7 µM
22.5%: max response [18]
inactive: Potency [15] | Potency [3] | Potency [12] | Potency [6] | Potency [7] | Potency [8] | Potency [16] | max response [14] 4.04% and 5.02% | activity change % (negative = inhibition) [10] -15.9% and 13.1% | activation [11] 2.74%

CCCCOC(=O)COc1ccc(Cl)cc1Cl
inactive: activity change, negative = cytotoxicity [1] 1.3% | Potency [17] | Potency [3] | Potency [12] | Potency [5] | Potency [6] | Potency [8] | Potency [16] | Potency [19] | Potency [9] | max response [14] 5.43% and -12.7% | activation [11] -0.84% and -2.7%

CC/C=C/C/C=C/C/C=C/CCCCCCCC(=O)OCC
active: Potency [13] 31.6 µM
inactive: activity change, negative = cytotoxicity [1] -19.6% | Potency [2] | Potency [17]

CC(=O)CC(=O)Nc1ccccc1
inactive: Potency [15] | Potency [2] | Potency [17] | Potency [3] | Potency [12] | Potency [4] | Potency [6] | Potency [7] | Potency [8] | Potency [13] | Potency [16] | Potency [19] | max response [14] -1.7% and -15.3%
18.5%: max response [18]

Cc1cc(=O)oc2cc(O)cc(O)c12
inactive: Potency [2] | Potency [17] | Potency [3] | Potency [12] | Potency [4] | Potency [5] | Potency [7] | Potency [8] | Potency [13] | Potency [16] | Potency [9] | activation [11] 10.2%

OCC(CO)(CBr)CBr
0.13% and -4.24%: max response [18]
inactive: Potency [15] | Potency [3] | Potency [12] | Potency [5] | Potency [8] | Potency [16] | Potency [19] | max response [14] 4.02% and -1.76%

C=CC(C)(O)CCCC(C)CCCC(C)CCCC(C)C (configuration not stated)
4.15%: max response [18]
inactive: Potency [15] | Potency [2] | Potency [17] | Potency [12] | Potency [4] | Potency [6] | Potency [7] | Potency [13] | Potency [19] | max response [14] 7.39% | activity change % (negative = inhibition) [10] 8.61%

C=C(C#N)C(=O)OCC
-32.1%: max response [18]
inactive: Potency [15] | Potency [4] | Potency [5] | Potency [7] | Potency [8] | Potency [13] | activity change % (negative = inhibition) [10] 4.82%

O=[N+]([O-])c1ccc(F)cc1F
10.2%: max response [18]
inactive: Potency [15] | Potency [2] | Potency [17] | Potency [3] | Potency [5] | Potency [7] | Potency [8] | Potency [9] | max response [14] 10.7% | activation [11] -3.21%

Clc1nc2ccccc2nc1Cl
inactive: Potency [15] | Potency [2] | Potency [3] | Potency [12] | Potency [7] | Potency [8] | max response [14] 31% | activity change % (negative = inhibition) [10] -2.15%

O=C1OC(=O)c2ccccc21
inactive: Potency [15] | Potency [2] | Potency [12] | Potency [7] | Potency [8] | Potency [13] | Potency [16] | Potency [9] | max response [14] 20.4% | activity change % (negative = inhibition) [10] 1.82%
-31.3%: max response [18]

C=CC(=O)CC
inactive: Potency [15] | Potency [12] | Potency [5] | Potency [6] | Potency [7] | Potency [8] | Potency [13] | Potency [16]
